VP16 counter: inhibits Gal4-VP16 luciferase reporter, ROR gamma counter-screen; Drosophila S2 Gal4-VP16 UAS-luciferase, luminescence, 20 h; Potency, µM (top dose mostly 53.6 µM), without a hit: at the top dose activity, negative = inhibition, hits mostly inhibitors; 3.5% of 310,000 active; AID 2546;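 also: Gal4-VP16 expression switched on by copper sulfate through the metallothionein promoter; % is scaled to controls: 0 for no effect and ±100 for the full control effect; nearly all actives have a fitted effect of over 50% in size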
MCF10A rerep: induces DNA re-replication in MCF 10a normal breast cells | MCF 10A DNA re-replication, Hoechst nuclear intensity, 48 h | Potency, µM (titrated, usually from 46.1 µM), for the others: top-dose activity, positive = re-replication, actives largely listed as activators | 2.9% of 350,000 active; also: % of control where 0% means no effect; nearly all actives have a fitted effect of over 50% in size
SW480 rerep: inducers of DNA re-replication in SW480 colon cancer cells | SW480 DNA re-replication, Hoechst DNA content imaging, 48 h | Potency, µM (series often up to 46.1 µM), inactives show at the top dose re-replication activation, hits mostly activators | 1.8% of 340,000 active | AID 624297; also: % of control where 0% means no effect; nearly all actives have a fitted effect of over 55% in size
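Image-based DNA-content assay: after two days of treatment, nuclei were labelled with the DNA dye Hoechst and imaged, and hits were compounds raising the count of nuclei showing high fluorescence intensity.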
KB-V1 cytotox: kills drug-selected multidrug resistant KB-V1 cells. KB-V1 MDR cells viability, CellTiter-Glo, 72 h. Potency, µM (highest dose often 46.1 µM), usual class: cytotoxic. 3.4% of 400,000 active. AID 1347076; also: % is scaled to controls: 0 for no effect and ±100 for the full control effect; nearly all actives have a fitted effect of over 60% in size
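Compound-treated KB-V1 multidrug-resistant cells, 72 h, 37 degrees C; viability by CellTiter-Glo. Fitted qHTS curves give the values.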
KB-3-1 tox: kills parental KB-3-1 adenocarcinoma cells; KB-3-1 viability, CellTiter-Glo ATP luminescence, 72 h; 1.4% of 400,000 active; Potency, µM (doses to about 46.1 µM), usual class: cytotoxic; also: % is scaled to controls: 0 for no effect and ±100 for the full control effect; nearly all actives have a fitted effect of over 60% in size
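Screening of KB-3-1 cells (DMEM, 10% FBS, phenol-red free) ran from lowest to highest compound concentration; after 72 h at 37 °C viability was read luminescently and curves fitted.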
RORgamma inh: ROR gamma (mouse) transcription inhibition; Drosophila S2 Gal4-RORgamma UAS-luciferase reporter, 20 h; P51450; 5.4% of 310,000 active; Potency, µM (titrated, usually from 53.6 µM), inactives show at the highest dose activity change, negative = inhibition, hits mostly inhibitors; also: % is scaled to controls: 0 for no effect and ±100 for the full control effect; nearly all actives have a fitted effect of over 60% in size
Target sequence (P51450 whole entry, looked up, the tested form may be a part): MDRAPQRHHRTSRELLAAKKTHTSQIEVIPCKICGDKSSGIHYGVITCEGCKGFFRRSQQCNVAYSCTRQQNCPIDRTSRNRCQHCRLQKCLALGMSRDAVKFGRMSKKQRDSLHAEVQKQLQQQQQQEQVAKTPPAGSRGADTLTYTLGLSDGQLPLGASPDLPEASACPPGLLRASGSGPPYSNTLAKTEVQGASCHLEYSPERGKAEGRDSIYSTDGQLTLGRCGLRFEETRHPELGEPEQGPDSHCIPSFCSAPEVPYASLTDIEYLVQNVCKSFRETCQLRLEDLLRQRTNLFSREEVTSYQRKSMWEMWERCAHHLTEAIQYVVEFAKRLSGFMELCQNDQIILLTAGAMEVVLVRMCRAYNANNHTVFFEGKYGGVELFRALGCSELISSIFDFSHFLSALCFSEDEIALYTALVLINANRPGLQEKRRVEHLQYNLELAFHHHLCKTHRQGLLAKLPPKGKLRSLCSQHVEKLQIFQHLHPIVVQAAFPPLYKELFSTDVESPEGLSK
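Luminescence from a UAS-regulated Photinus luciferase reporter in stably transfected Drosophila Schneider cells is measured; decreased signal marks ROR gamma inhibition. Fusion expression is induced by 700 uM copper sulfate for 20 hr.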
* marks the source's active call; other numbers are inactive results; i = inactive; ? = inconclusive; . = no result shown; ! = a repeat was not active; [ ] = remark or other dose. In the library only some 10% were active in any assay of this set; here they are far more common. Calls follow the shape of the dose curve; as a rule, active = well fitted curve in the direction sought with a large enough effect; inconclusive = small, poorly fitted or top-dose-only effect, or another doubt; inactive = no such curve, though single readings can be large; an effect the other way counts as inactive or inconclusive. Potency is read from the fitted curve at half-maximal effect.

SMILES	VP16 counter	MCF10A rerep	SW480 rerep	KB-V1 cytotox	KB-3-1 tox	RORgamma inh
N#Cc1ccc(CN2CCC3(CC2)CCN(C(=O)c2ccco2)CC3)cc1	-7%	.	.	.	.	-17%
CC(C)[C@@H]1NC(=O)[C@H](CCCCN)NC(=O)[C@@H](Cc2c[nH]c3ccccc23)NC(=O)[C@H](Cc2ccc(O)cc2)NC(=O)[C@@H](NC(=O)[C@H](N)Cc2ccccc2)CSSC[C@@H](C(=O)N[C@@H](Cc2c[nH]c3ccccc23)C(N)=O)NC1=O	-1%	.	.	.	.	3%
Cc1ccccc1Oc1nc2c(C)cccn2c(=O)c1/C=C(\C#N)C(=O)Nc1c(C)n(C)n(-c2ccccc2)c1=O	?	21µM*	?	?	i	-2%
CCOc1ccc(NC(=O)n2ncc3c(C)cccc32)cc1	1.1µM*	-7%	-6%	i	i	0.45µM*
CCC(=O)Nc1ccc(-c2ccc(NC(=O)CC)c(OC)c2)cc1OC	1%	-2%	?	i	i	12%
COc1ccc(-n2c(SC(C)C(=O)Nc3ncc(Cl)cc3Cl)nc3ccccc32)cc1 (stereo not given)	-6%	?	?	2.1µM*	21µM*	-22%
CCOc1ccc(Nc2oc(-c3ccc(COc4ccc(OC)cc4)o3)nc2C#N)cc1	.	.	.	i	i	.
CCOC(=O)[C@@H](C)N(Cc1ccc(OC)cc1)S(=O)(=O)N(Cc1ccccc1)[C@H](C(=O)OC)C(C)C	.	?	2%	9.2µM*!	?	.
Cc1nc2c(-c3ccc(F)cc3)c(C)[nH]n2c(=O)c1Cl	11µM*	13%	7.3µM*	i	10µM*	11µM*
COc1ccc(NC(=O)CN(C)C(=O)c2cc(-c3ccc(Cl)cc3)nc3ccccc23)cc1	.	18µM*	9%	?	i	.
C/C(CC(=O)Nc1cc(C)ccn1)=N\NC(=O)c1cccc(C)c1O	5µM*	?	12µM*	?	?	11µM*
CC1CCN(C(=O)CCN2C(=O)/C(=C/c3cccs3)SC2=S)CC1	?	23µM*	5.8µM*	?	?	?
Cc1ccccc1N1CCN(S(=O)(=O)CC23CCC(CC2NC(=O)C(N)CCS(C)(=O)=O)C3(C)C)CC1 (stereo not given)	-2%	.	.	.	.	17%
CNC(=S)NCCC(c1ccccc1)c1ccccc1	?	-7%	-12%	i	i	7.1µM*
COCCn1c(=O)c(-c2ccc(OC)cc2)nc2cnc(N3CCN(C)CC3)nc21	-12%	.	.	.	.	-1%
C/C(=N\Nc1ccccc1)c1cccc(N)c1	?	7%	4%	i	i	16%
COc1cc(/C=C(/C#N)c2ccc(F)cc2)ccc1Oc1ccc([N+](=O)[O-])cn1	-20%	?	-3%	2.3µM*	?	?
O=C(Cn1nc(C(=O)O)c2ccccc2c1=O)Nc1ccc(Cl)c(S(=O)(=O)N2CCOCC2)c1	.	-1%	6%	i	i	.
COc1ccccc1-n1c(=O)oc2ccc(Cl)cc2c1=O	?	6.5µM*	15%	?	?	?
Cc1ccc2oc(-c3ccc(Cl)c(NC(=O)c4cc5ccccc5o4)c3)nc2c1	.	.	.	i	i	.
CCOC(=O)c1sc(NCCNc2nc(C)c(C(=O)OCC)s2)nc1C	-9%	2%	-2%	i	i	-2%
COc1ccc(S(=O)(=O)N(CCc2ccccc2)CC(=O)NCc2ccc(C)cc2)cc1	.	.	.	i	?	.
O=C(N/N=C/C1C(c2ccccc2)C1(Cl)Cl)c1cccc(Cl)c1 (stereo not given)	4.5µM*	0%	-12%	i	i	2.8µM*
COc1cc2c(cc1OC)C(c1c(-c3c(Cl)cccc3Cl)noc1C)=NCC2	.	.	.	?	i	.
Cc1c(C(=O)OC/C(O)=C(\C#N)c2nc3ccccc3[nH]2)oc2ccccc12	?	15µM*	?	i	i	?
SMILES	VP16 counter	MCF10A rerep	SW480 rerep	KB-V1 cytotox	KB-3-1 tox	RORgamma inh
CC(C)n1c(-c2ccc(N(C)C)cc2)nc2ccccc21	20µM*	5%	-5%	?	i	4µM*
CC(C)c1onc(C(=O)N2CCN(c3ccc(F)cc3)CC2)c1[N+](=O)[O-]	-11%	0%	21µM*	i	i	-2%
CC1=CC(C)(C)NC(=S)N1c1ccc(C)cc1C	2.8µM*	-1%	-19%	?	?	1.4µM*
Cc1cccc(-n2ccnc2CN2CCN(C3CCCC3)C(CCO)C2)c1 (stereo not given)	-16%	1%	-2%	i	i	-25%
Cc1ccccc1NC(=O)N1CCCC(c2nc(-c3ccc(C(C)C)cc3)no2)C1 (stereo not given)	?	15µM*	2%	i	18µM*	30%
COc1cc(OC)c(NC(=O)C(CC(C)C)N2Cc3ccccc3C2=O)cc1Cl (stereo not given)	.	.	.	i	i	.
Cc1ccc(-c2nnc(SCC(=O)NCCC(C)C)nc2-c2ccc(C)cc2)cc1	.	.	.	i	i	.
Cc1ccc(S(=O)(=O)NCCC(=O)Nc2nnc(C)s2)cc1	19%	-7%	-3%	i	i	-9%
Cc1cccc(Cn2cc(/C=C/[N+](=O)[O-])c3ccccc32)c1	?	21µM*	?	i	?	?
Cc1cccc(N2CCN(c3nc(C)cc(C)c3C#N)CC2C)c1 (stereo not given)	.	18µM*	?	i	?	.
COc1cc(/C=N\NC(=O)C2COc3ccccc3O2)cc(OC)c1O (stereo not given)	0%	0%	-5%	?	i	-1%
COc1ccc(CNC(=S)Nc2ccccc2F)cc1	18µM*	-3%	1%	i	i	?
O=[N+]([O-])c1ccc(N2CCN(S(=O)(=O)c3ccc(Cl)c(Cl)c3)CC2)cc1NCCN1CCOCC1	0%	6%	2%	i	i	?
COc1ccc(N(CC(=O)NCC2CCCO2)S(=O)(=O)c2ccc(C)cc2)cc1OC (stereo not given)	9%	5%	20%	21µM*	i	-9%
S=c1[nH]nc(C2CC2c2ccc(Cl)cc2)n1-c1ccc(Cl)cc1 (stereo not given)	?	?	?	i	i	2.2µM*
COc1cccc(N2CCN(Cc3nc4scc(-c5ccccc5)c4c(=O)[nH]3)CC2)c1	?	10µM*	?	9.2µM*	?	-32%
CC(=O)Nc1ccc(NC(=O)CSc2nnc(-c3ccc4c(c3)OCO4)o2)cc1	.	6%	-22%	i	i	.
CCN1C(=O)[C@@H]2Cc3c([nH]c4ccccc34)C(c3ccc(OC)cc3)N2C1=S (stereo not given in full)	29%	21µM*	?	?	?	39%
COc1ccccc1N1CCN(Cc2cc(=O)oc3cc(C)ccc23)CC1	.	.	.	i	i	.
